Binding signal data for one sequence are collected here from publication PMC7862700, “An all-to-all approach to the identification of sequence-specific readers for epigenetic DNA modifications on cytosine”.

Holding throughout (experiment): DAPPL (digital affinity profiling via proximity ligation, sequencing); 10 mM Tris-HCl pH 7.5, 50 mM NaCl, 1 mM DTT, 4% glycerol, room temperature, 30 min; GST-TFs on glutathione beads, 16-mer random dsDNA library, 0.1% formaldehyde crosslink after washing; high values mean tight binding
Assay [1] concerns the target T1, FLI1 (Homo sapiens, UniProt Q01543 1-452).
T1 sequence: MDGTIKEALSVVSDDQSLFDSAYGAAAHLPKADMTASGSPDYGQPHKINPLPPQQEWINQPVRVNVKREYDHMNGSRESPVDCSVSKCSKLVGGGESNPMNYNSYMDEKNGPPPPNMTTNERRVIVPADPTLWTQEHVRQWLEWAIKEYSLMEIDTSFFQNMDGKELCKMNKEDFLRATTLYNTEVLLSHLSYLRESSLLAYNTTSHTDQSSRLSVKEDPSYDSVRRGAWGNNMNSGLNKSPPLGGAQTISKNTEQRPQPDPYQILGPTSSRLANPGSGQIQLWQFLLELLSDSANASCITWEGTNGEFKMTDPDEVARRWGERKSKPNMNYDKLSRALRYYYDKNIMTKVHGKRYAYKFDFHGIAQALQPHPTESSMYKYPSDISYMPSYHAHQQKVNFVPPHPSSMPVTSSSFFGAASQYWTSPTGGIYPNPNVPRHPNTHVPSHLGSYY
As to conditions: protein: recombinant; tags: N-terminal GST; dsDNA, one strand shown. In outline:
(§1)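 Beads coated with glutathione captured GST-fused human transcription factors that had been expressed in yeast, and the factors were then given DNA barcodes and pooled with a tag-only sample. The pools were incubated with 200 nmole of a random double-stranded 16-mer DNA library in Tris/NaCl/DTT/glycerol buffer for 30 min at room temperature, washed, crosslinked with 0.1% formaldehyde and proximity-ligated with BsaI/T4 ligase at 37 °C for 1 h. PCR amplification and Illumina NextSeq500 sequencing came last. Binding signal is each hexamer's read frequency for a factor divided by its frequency for the tag-only sample.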

Assay [2] addresses T2, ELK1 (Homo sapiens, UniProt P19419 1-428).
T2 sequence: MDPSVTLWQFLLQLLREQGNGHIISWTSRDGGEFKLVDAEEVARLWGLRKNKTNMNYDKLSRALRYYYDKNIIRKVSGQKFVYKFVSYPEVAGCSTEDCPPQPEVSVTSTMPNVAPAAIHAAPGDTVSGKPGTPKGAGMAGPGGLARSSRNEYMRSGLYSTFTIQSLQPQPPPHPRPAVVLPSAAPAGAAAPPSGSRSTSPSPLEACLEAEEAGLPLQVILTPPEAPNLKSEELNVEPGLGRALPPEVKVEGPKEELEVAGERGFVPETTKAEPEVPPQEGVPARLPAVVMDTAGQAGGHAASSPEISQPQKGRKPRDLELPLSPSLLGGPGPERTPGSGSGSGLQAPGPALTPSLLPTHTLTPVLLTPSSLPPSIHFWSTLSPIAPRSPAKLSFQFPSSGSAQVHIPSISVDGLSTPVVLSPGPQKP
As to conditions: protein: recombinant; tags: N-terminal GST; dsDNA, one strand shown. The method, boiled down: as §1

Assay [3] concerns the target T3, GABPA (Homo sapiens, UniProt Q06546 1-454).
T3 sequence: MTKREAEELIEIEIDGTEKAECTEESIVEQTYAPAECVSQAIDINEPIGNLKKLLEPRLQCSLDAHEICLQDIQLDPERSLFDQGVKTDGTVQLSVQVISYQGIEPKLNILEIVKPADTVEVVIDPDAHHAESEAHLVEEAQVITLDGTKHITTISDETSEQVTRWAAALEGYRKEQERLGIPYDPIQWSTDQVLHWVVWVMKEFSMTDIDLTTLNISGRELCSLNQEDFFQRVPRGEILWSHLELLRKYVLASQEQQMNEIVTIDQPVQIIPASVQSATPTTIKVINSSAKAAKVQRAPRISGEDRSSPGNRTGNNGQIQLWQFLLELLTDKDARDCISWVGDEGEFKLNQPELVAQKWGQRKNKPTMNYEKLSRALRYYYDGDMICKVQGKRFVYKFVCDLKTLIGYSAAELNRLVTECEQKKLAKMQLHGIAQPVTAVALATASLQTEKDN
As to conditions: protein: recombinant; tags: N-terminal GST; dsDNA, one strand shown. In outline:
as §1

The target of assay [4] is T4, ERG (Homo sapiens, UniProt P11308 1-479).
T4 sequence: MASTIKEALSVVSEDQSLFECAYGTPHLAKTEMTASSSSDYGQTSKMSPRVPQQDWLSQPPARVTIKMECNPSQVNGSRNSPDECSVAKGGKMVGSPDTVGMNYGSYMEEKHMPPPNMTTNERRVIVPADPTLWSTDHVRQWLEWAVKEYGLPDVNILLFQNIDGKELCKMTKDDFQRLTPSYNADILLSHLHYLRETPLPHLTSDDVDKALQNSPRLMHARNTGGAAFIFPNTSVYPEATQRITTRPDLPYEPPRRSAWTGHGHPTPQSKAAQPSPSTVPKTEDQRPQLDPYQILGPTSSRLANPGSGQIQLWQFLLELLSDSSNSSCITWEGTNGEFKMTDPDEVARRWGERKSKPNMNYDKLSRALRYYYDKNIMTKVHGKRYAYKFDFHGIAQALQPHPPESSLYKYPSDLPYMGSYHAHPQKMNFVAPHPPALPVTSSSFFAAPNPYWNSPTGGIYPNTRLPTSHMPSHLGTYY
As to conditions: protein: recombinant; tags: N-terminal GST; dsDNA, one strand shown. In outline: as §1

Assay [5] deals with ELF1 (Homo sapiens, UniProt P32519 1-619). To be noted: protein: recombinant; tags: N-terminal GST; dsDNA, one strand shown. In outline:
as §1

Assay [6] has as its target T5, EHF (Homo sapiens, UniProt Q9NZC4 1-300).
T5 sequence: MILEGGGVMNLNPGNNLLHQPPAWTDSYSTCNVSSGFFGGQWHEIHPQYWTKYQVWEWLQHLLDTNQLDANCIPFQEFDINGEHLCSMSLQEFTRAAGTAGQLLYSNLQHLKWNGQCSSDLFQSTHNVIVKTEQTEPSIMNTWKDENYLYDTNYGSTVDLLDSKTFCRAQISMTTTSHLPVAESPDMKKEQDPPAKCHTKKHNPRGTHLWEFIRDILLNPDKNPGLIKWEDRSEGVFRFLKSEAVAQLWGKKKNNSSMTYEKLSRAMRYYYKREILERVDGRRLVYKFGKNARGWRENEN
To be noted: protein: recombinant; tags: N-terminal GST; dsDNA, one strand shown. In outline: as §1

Assay [7] concerns the target SPI1 (Homo sapiens, UniProt P17947 1-270). As to conditions: protein: recombinant; tags: N-terminal GST; dsDNA, one strand shown. In outline: as §1
Assay [8] concerns the target SPIB (Homo sapiens, UniProt Q01892 1-262). To be noted: protein: recombinant; tags: N-terminal GST; dsDNA, one strand shown. The method, boiled down:
as §1

The target in assay [9] is T6, ELK3 (Homo sapiens, UniProt P41970 1-407).
T6 sequence: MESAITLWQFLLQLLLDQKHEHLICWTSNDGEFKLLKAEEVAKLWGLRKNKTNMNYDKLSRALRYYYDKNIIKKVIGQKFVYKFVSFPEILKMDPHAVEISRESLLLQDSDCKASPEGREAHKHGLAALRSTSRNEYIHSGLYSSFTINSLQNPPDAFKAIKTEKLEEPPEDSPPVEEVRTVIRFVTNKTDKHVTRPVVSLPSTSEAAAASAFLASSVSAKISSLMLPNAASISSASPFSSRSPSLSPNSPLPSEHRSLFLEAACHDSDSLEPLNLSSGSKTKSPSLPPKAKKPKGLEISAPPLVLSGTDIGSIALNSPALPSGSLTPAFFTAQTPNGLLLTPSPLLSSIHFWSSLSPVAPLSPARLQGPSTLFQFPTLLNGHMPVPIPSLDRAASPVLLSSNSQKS
To be noted: protein: recombinant; tags: N-terminal GST; dsDNA, one strand shown. In outline:
as §1

For assay [10], the target named is T7, FEV (Homo sapiens, UniProt Q99581 1-238).
T7 sequence: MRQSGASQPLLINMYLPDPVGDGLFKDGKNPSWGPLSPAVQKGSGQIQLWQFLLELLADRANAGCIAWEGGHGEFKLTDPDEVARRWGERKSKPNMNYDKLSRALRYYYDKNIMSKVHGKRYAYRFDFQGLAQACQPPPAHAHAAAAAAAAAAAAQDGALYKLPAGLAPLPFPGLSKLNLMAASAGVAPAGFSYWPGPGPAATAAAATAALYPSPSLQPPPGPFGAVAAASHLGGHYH
As to conditions: protein: recombinant; tags: N-terminal GST; dsDNA, one strand shown. The method, boiled down:
as §1

The target in assay [11] is ETV5 (Homo sapiens, UniProt P41161 1-510). As to conditions: protein: recombinant; tags: N-terminal GST; dsDNA, one strand shown. The method, boiled down:
as §1

Assay [12] has as its target HSF1 (Homo sapiens, UniProt Q00613 1-529). To be noted: protein: recombinant; tags: N-terminal GST; chain copies: 3; dsDNA, one strand shown. The method, boiled down:
as §1

Assay [13] addresses T8, SPIC (Homo sapiens, UniProt Q8N5J4 1-248).
T8 sequence: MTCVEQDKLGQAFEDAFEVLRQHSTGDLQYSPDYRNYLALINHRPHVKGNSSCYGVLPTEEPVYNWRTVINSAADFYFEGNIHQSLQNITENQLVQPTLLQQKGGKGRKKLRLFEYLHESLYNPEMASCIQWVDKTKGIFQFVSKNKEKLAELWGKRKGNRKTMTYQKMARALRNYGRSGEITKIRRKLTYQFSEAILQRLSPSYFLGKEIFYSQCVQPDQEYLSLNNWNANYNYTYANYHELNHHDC
As to conditions: protein: recombinant; tags: N-terminal GST; dsDNA, one strand shown. The method, boiled down: as §1

Assay [14] has as its target ELF4 (Homo sapiens, UniProt Q99607 1-663). To be noted: protein: recombinant; tags: N-terminal GST; dsDNA, one strand shown. The method, boiled down: as §1
In assay [15] the target is T9, ELK4 (Homo sapiens, UniProt P28324-2 1-405).
T9 sequence: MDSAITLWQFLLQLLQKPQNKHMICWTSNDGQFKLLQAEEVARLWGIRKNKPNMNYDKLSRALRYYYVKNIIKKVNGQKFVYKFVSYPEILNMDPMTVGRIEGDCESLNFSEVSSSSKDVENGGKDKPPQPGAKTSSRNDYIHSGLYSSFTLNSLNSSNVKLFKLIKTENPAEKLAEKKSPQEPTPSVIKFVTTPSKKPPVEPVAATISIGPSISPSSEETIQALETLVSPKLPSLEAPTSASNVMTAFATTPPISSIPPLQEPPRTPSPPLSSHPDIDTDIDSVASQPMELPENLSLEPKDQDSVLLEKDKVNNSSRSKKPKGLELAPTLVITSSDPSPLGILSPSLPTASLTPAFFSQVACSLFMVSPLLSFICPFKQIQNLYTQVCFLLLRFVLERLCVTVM
To be noted: protein: recombinant; tags: N-terminal GST; dsDNA, one strand shown. The method, boiled down: as §1

Assay [16] has as its target T10, ETV2 (Homo sapiens, UniProt O00321 1-342).
T10 sequence: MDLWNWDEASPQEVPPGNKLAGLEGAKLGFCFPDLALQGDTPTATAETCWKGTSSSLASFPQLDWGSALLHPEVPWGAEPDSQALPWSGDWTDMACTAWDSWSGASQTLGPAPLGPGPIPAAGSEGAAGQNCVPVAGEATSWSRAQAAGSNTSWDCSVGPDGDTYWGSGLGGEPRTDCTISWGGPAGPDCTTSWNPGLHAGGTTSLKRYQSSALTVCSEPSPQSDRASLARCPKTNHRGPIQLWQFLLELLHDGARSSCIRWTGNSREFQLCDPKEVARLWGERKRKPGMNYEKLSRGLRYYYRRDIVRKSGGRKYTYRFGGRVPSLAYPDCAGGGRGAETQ
As to conditions: protein: recombinant; tags: N-terminal GST; dsDNA, one strand shown. The method, boiled down:
as §1

The target in assay [17] is T11, ELF3 (Homo sapiens, UniProt P78545 1-371).
T11 sequence: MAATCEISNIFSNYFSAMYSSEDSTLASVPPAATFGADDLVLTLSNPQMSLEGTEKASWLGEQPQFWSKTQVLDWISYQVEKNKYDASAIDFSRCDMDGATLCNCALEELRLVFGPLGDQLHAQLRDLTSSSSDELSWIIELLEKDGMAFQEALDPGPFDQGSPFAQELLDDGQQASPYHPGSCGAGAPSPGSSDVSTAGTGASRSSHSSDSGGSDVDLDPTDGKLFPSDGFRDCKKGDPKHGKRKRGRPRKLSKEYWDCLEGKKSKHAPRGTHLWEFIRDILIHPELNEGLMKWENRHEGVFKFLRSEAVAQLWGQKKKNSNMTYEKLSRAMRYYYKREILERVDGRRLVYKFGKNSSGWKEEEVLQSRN
To be noted: protein: recombinant; tags: N-terminal GST; dsDNA, one strand shown. In outline:
as §1

Assay [18] deals with CRX (Homo sapiens, UniProt O43186 1-299). To be noted: protein: recombinant; tags: N-terminal GST; dsDNA, one strand shown. In outline:
as §1

Assay [19] deals with ETV1 (Homo sapiens, UniProt P50549 1-477). As to conditions: protein: recombinant; tags: N-terminal GST; dsDNA, one strand shown. In outline:
as §1

ELF1, sequence (P32519 whole entry): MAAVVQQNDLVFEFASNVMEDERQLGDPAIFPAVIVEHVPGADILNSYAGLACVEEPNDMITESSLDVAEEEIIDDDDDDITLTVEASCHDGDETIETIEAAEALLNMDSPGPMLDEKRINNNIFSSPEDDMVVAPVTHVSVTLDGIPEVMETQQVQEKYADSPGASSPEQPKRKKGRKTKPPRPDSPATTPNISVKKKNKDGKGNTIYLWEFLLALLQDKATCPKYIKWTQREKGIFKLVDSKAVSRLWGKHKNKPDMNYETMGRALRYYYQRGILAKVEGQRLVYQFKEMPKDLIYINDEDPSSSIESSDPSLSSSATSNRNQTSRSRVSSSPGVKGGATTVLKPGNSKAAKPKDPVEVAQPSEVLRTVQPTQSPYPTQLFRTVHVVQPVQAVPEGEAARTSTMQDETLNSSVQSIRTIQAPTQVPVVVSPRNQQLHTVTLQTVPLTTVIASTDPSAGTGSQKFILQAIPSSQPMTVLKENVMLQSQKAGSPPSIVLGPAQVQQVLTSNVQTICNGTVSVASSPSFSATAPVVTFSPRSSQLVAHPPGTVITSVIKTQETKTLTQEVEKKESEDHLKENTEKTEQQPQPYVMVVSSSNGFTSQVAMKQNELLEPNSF
SPIB, sequence (Q01892 whole entry): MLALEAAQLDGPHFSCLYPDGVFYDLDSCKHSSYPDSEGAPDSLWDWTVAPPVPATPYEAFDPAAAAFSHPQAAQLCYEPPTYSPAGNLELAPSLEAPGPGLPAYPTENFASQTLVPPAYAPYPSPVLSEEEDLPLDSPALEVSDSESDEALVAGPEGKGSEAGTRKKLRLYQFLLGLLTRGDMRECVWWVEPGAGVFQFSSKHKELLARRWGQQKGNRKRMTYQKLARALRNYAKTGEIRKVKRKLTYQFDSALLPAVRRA
HSF1, sequence (Q00613 whole entry): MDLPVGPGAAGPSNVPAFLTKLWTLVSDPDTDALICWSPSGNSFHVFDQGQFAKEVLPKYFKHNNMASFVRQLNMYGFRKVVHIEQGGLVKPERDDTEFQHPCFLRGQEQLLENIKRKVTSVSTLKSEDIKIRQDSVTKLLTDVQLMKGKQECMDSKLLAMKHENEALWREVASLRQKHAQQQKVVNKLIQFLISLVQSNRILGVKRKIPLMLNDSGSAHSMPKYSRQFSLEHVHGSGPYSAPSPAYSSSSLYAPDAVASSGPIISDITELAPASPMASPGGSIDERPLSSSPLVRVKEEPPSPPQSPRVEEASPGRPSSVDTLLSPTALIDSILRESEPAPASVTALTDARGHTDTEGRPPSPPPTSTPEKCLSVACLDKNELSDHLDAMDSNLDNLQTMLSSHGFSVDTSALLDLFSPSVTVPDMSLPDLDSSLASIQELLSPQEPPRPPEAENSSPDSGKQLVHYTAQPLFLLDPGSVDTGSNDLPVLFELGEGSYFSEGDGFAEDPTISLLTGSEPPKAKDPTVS
ETV1, sequence (P50549 whole entry): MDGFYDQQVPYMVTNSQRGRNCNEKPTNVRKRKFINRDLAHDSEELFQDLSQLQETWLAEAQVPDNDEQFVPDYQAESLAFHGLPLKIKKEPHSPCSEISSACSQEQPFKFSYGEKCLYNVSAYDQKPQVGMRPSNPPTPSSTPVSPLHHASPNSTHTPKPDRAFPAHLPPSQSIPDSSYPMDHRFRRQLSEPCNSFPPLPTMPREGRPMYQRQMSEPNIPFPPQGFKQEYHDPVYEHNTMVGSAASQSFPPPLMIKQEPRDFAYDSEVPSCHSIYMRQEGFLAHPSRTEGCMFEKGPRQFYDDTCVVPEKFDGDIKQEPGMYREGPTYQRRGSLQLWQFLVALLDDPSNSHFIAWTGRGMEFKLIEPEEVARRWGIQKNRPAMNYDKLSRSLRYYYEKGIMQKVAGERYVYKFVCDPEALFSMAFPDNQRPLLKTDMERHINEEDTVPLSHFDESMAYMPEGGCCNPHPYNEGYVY
ELF4, sequence (Q99607 whole entry): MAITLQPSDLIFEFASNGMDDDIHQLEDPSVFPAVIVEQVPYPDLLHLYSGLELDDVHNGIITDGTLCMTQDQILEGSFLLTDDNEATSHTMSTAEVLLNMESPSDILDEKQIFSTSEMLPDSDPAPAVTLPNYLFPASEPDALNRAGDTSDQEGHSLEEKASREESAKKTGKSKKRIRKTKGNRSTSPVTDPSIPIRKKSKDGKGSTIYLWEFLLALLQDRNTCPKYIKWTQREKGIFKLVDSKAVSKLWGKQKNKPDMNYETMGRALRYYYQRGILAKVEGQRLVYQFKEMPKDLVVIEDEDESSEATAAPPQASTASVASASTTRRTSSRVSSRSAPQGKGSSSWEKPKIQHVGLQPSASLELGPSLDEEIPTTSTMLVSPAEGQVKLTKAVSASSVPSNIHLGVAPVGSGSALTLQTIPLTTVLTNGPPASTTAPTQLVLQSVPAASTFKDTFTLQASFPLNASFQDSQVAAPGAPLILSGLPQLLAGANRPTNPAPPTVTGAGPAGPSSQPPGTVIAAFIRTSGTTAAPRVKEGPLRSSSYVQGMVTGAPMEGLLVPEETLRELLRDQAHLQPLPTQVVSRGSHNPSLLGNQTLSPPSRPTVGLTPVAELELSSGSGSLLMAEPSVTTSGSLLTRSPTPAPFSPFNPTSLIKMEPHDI
CRX, sequence (O43186 whole entry): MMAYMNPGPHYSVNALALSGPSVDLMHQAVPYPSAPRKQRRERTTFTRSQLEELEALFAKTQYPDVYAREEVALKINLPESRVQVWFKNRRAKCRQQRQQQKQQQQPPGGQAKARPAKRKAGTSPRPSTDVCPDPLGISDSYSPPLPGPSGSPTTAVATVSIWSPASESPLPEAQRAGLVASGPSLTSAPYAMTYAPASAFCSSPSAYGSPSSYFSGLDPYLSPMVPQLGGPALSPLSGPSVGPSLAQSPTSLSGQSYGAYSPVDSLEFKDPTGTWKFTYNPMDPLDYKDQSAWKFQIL
ETV5, sequence (P41161 whole entry): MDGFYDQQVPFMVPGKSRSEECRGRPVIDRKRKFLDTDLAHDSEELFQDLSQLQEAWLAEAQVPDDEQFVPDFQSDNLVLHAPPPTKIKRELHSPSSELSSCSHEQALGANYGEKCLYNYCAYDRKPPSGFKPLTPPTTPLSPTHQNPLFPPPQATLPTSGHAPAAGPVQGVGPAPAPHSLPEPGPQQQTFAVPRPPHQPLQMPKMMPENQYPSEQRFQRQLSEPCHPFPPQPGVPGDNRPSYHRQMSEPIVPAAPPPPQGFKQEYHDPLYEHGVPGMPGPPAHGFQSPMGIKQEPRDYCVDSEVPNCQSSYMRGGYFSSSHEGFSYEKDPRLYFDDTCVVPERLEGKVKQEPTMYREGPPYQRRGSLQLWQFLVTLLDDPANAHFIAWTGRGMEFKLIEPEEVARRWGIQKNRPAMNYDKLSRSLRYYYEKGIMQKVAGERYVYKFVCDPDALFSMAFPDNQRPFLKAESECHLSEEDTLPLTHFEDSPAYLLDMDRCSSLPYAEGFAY

Consider CTTTCT, for which the binding signal in [1] is 1.6 fold enrichment (6-mer frequency, TF over GST control); in [2] it was 1.6 fold enrichment (6-mer frequency, TF over GST control); in [3] it was 1.5 fold enrichment (6-mer frequency, TF over GST control); in [4] it was 1.53 fold enrichment (6-mer frequency, TF over GST control); in assay [5] it was 1.55 fold enrichment (6-mer frequency, TF over GST control); in assay [6] it was 1.53 fold enrichment (6-mer frequency, TF over GST control). Moreover, the binding signal was 1.67 fold enrichment (6-mer frequency, TF over GST control) in assay [7]; 1.48 fold enrichment (6-mer frequency, TF over GST control) in assay [8]; 1.65 fold enrichment (6-mer frequency, TF over GST control) in [9]; 1.47 fold enrichment (6-mer frequency, TF over GST control) in assay [10]; 1.52 fold enrichment (6-mer frequency, TF over GST control) in assay [11]; 2.74 fold enrichment (6-mer frequency, TF over GST control) in assay [12]. In addition, the binding signal in [13] was 1.67 fold enrichment (6-mer frequency, TF over GST control); in assay [14], 1.48 fold enrichment (6-mer frequency, TF over GST control); in assay [15], 1.54 fold enrichment (6-mer frequency, TF over GST control); in [16], 1.65 fold enrichment (6-mer frequency, TF over GST control); in assay [17] it was 1.73 fold enrichment (6-mer frequency, TF over GST control); in [18], 1.76 fold enrichment (6-mer frequency, TF over GST control). Besides, the binding signal in assay [19] was 1.56 fold enrichment (6-mer frequency, TF over GST control).
